Source: PubChem BioAssay (several laboratories)
Autofluor counter: compound fluorescence in toxin protease inhibitor counterscreen | compound autofluorescence counterscreen, microsphere flow cytometry; hits give high values | fluorescence intensity (test concentration not listed) | hit rate 3.1% among 360,000 | AID 624483; in the data active means fluorescence intensity above about 16000; inconclusive means no clear call, values can overlap the other calls
MazEF act: activators of E. coli MazEF toxin-antitoxin RNase | P0AE70 | FAM/BHQ RNA-DNA oligo cleavage fluorescence, 5 h | activation, % at 20 µM | hit rate 0.32% among 350,000; in the data active means activation above about 50%
BoNT-A LC inh2: BoNT A light chain protease inhibition; multiplex microsphere protease substrate cleavage, flow cytometry; inhibition, % at 10 µM; hit rate 0.17% among 360,000; AID 588499; further: plate controls were buffer without enzyme for full effect and enzyme alone for no effect
VHR inh abs: DUSP3 (human) phosphatase inhibition; P51452; recombinant VHR phosphatase, pNPP absorbance; inhibition, % at 13.3 µM; hit rate 0.52% among 290,000; AID 1654; in the data active means inhibition above about 50%
BoNT F protease: blocks Botulinum neurotoxin F light chain protease; Multiplex microsphere protease cleavage assay, flow cytometry; inhibition, % at 10 µM; hit rate 0.22% among 360,000; AID 588497; in the data active means inhibition above about 35%, passing the limit was not always enough; inconclusive means no clear call, values can overlap the other calls; further: plate controls were buffer without enzyme for full effect and enzyme alone for no effect
Anthrax LF prot: anthrax lethal factor protease inhibition; hit rate 0.12% among 360,000; AID 588501; inhibition, % at 10 µM; P15917; multiplex microsphere protease cleavage assay, LF; further: plate controls were buffer without enzyme for full effect and enzyme alone for no effect
Target sequence (P15917 whole entry, looked up): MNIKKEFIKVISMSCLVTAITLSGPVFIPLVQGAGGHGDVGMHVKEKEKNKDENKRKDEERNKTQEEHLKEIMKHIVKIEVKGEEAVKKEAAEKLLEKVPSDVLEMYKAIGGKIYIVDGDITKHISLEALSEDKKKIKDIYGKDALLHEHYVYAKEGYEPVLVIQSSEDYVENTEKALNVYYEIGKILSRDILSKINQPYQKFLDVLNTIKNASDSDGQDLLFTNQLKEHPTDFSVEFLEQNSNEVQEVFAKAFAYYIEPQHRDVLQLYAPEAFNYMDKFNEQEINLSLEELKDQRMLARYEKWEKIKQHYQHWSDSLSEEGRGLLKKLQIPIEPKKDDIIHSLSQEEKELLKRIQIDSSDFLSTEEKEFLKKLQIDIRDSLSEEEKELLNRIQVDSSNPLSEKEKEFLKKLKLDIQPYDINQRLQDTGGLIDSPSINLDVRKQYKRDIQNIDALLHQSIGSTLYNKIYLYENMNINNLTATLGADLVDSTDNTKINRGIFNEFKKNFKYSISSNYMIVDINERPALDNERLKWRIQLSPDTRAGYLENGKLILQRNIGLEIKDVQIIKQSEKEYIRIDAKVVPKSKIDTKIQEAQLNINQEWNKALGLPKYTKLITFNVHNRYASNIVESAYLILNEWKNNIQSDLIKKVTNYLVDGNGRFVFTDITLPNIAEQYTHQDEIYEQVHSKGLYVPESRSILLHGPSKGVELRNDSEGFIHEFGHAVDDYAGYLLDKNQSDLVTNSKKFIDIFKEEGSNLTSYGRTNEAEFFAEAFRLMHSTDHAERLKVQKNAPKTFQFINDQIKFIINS
* marks the source's active call; other numbers are inactive results; ? = inconclusive; / = no result shown. Shown are actives, neighbours in structure and some others; about 4% of the full set was active somewhere. Unless noted, no stated cut-off is given here; in the data, active means inhibition above about 30%; inconclusive means no clear call, values can overlap the other calls; inactive means below that.

SMILES	Autofluor counter	MazEF act	BoNT-A LC inh2	VHR inh abs	BoNT F protease	Anthrax LF prot
CCCSc1nnc2n(N)c(=O)c3ccccc3n12	22548*	1	0	24	-1	2
O=C(NNC(=O)C1CCCO1)c1ccc([N+](=O)[O-])cc1 (centres undefined)	3431	8	1	38	-9	2
COc1ccc(C)cc1S(=O)(=O)NCCC1=CCCCC1	10623	-3	1	-33	-3	2
Cc1cc(C)cc(NC(=O)CSc2nnnn2-c2cccnc2)c1	5490	11	0	4	3	-2
NC(=O)c1nnn(Cc2cc(Cl)c(C(=O)c3ccc(Cl)cc3)c(Cl)c2)c1N	5965	/	0	/	3	0
CCCN(CC(=O)Nc1ccc(Cl)cc1Cl)C(=O)/C=C/c1cccc([N+](=O)[O-])c1	2500	1	2	-9	-8	0
COc1cccc(-c2nc(CS(=O)CC(=O)N3CCC4(CC3)OCCO4)c(C)o2)c1 (centres undefined)	21075*	7	?	16	-4	1
CCCc1ccc(OCc2ccc(C(=O)OC)o2)c(OC)c1	23181*	-2	1	-4	1	-2
CC(=O)NC(Cc1cc(C)ccc1C)C(=O)N1CCN(C(=O)c2ccccc2Br)CC1 (centres undefined)	2888	-25	-1	-4	-6	-1
CC1=CC2=C(C=O)C(=O)C(C)(O)C(O)C2=CO1 (centres undefined)	3703	242*	0	/	4	0
Cc1ccccc1C(=O)Nc1c(C)[nH]c(=O)[nH]c1=O	4089	7	-2	-5	7	-4
O=C(O)CCCn1cc(NC(=O)c2c(F)cccc2F)cn1	5120	23	-1	19	1	-6
O=C(c1cc2cc([N+](=O)[O-])ccc2oc1=O)N1CCOCC1	2529	-8	0	8	-1	2
OC1(C(F)(F)F)CC(O)(C(F)(F)F)n2nc(-c3ccccc3)cc2N1 (centres undefined)	8602	3	1	-13	8	-6
Cc1cc(C)n(CCc2nc(-c3ccco3)cs2)n1	19796*	-15	3	11	5	1
COc1ccc(-n2ncc3c2CC(C)(C)CC3NC(=O)CCCN2CCCC2=O)cc1 (centres undefined)	5503	1	3	57*	2	0
O=C1Nc2ccccc2Oc2cc([N+](=O)[O-])cc(Oc3ccccc3)c21	4500	53*	4	-14	-2	4
Cc1onc(-c2ccccc2)c1C(=O)OCCOc1ccc([N+](=O)[O-])cc1[N+](=O)[O-]	3967	5	-4	-18	31	2
Cc1nn(-c2ccccc2)c(C)c1/C=N/N1CCN(c2ccccc2)CC1	20444*	-6	-2	13	-6	-6
COc1cccc(CNC(=O)C2CSC3(C)CCC(=O)N23)c1 (centres undefined)	17016*	-13	12	/	29	3
COc1ccccc1NC(=O)CSc1ncnc2c1oc1ccccc12	20328*	-2	1	0	0	-2
CCCCCCCCNC(=O)c1cnccn1	10727	-5	-1	-17	-5	0
C/C(=N\Nc1ncnc2sc(C)c(C)c12)c1ccccn1	9536	-61	40*	13	40*	19
O=C1COc2ccc(C(=O)CSc3nnc(Cc4cccs4)n3-c3ccc(Cl)cc3)cc2N1	17966*	-1	7	13	11	2
CCOC(=O)CCc1c(C)nc2ncnn2c1C	23382*	-2	?	17	-2	-2
SMILES	Autofluor counter	MazEF act	BoNT-A LC inh2	VHR inh abs	BoNT F protease	Anthrax LF prot
CC1(C)Cc2c(sc3ncn4nnnc4c23)CO1	/	/	/	52*	/	/
CCOc1ccc(NC(=O)CSCc2cnn(-c3ccccc3)c2-n2cccc2)cc1	19959*	1	1	-6	-1	-2
Cc1ccc(CNC(=O)C2CCC(CNS(=O)(=O)c3cccc4cccnc34)CC2)cc1 (centres undefined)	6062	2	0	18	-2	-1
Cc1ccc(P(=O)(CO)c2ccc(C)cc2)cc1	16417*	7	-1	-4	-3	-1
O=C(NCc1cccs1)Nc1ccc2c(c1)OCO2	5988	7	-1	8	-12	2
CC(C)(C)c1cnnn1-c1ccc(NC(=O)c2ccc(Br)o2)cc1	20983*	-3	-3	21	-5	-1
CCn1c(SCC(=O)NCCc2ccc(Cl)cc2)nnc1-c1cccs1	4913	-2	-2	17	-24	-3
Cc1cccc(S(=O)(=O)C(C#N)c2nc3ccccc3nc2N2CC(C)OC(C)C2)c1 (centres undefined)	8102	-4	2	-6	-8	0
COc1ccc(N=c2oc3c(OC)cccc3cc2C(=O)NCc2ccco2)c(OC)c1	21143*	65*	3	-4	2	-11
O=C(Nc1ccc2oc(-c3ccccc3)nc2c1)c1cc(-n2cnnc2)ccc1Cl	4432	54*	0	-3	-10	-8
CCCc1nc(S(=O)(=O)Cc2ccc(Cl)cc2Cl)n[nH]1	17841*	0	5	8	8	0
COC(=O)c1ccccc1NC(=O)C1CCC(=O)N1S(=O)(=O)c1ccc(C)cc1 (centres undefined)	16363*	20	?	-7	1	0
Cc1cccc(C(=O)OC(C)C(=O)Nc2ccc(S(=O)(=O)N3CCCC3)cc2)c1O (centres undefined)	?	-2	-2	/	-1	-1
CC(C(=O)NCC1(c2ccccc2)CCOCC1)N1CCOCC1 (centres undefined)	4182	-14	0	8	-2	0
CC(C(=O)N=c1sc2ccccc2n1C)N1C(=O)C2CC=CCC2C1=O (centres undefined)	21549*	5	3	20	3	-1
COc1ccc(NC(=O)CC(Cc2ccccc2)C(=O)O)cc1 (centres undefined)	22709*	-11	0	18	0	-3
CCOc1cc(-c2noc(CCCC(N)=O)n2)cc(Br)c1OC	7941	-2	0	-27	-1	-8
COc1ccc(C2C(C(C)=O)=C(O)C(=O)N2C)c(OC)c1 (centres undefined)	3990	-4	-1	-13	?	7
O=c1c2cccnc2nc2n1CCCCC2	3152	8	-1	9	-4	1
CCOC(=O)N1CCN(C(=O)CN(c2ccc(OC)c(OC)c2)S(C)(=O)=O)CC1	16773*	4	-1	24	2	1
Cc1ccc(C(C(=O)NC2CCCCC2)N(C(=O)Cc2c[nH]c3ccccc23)c2ccccc2)o1 (centres undefined)	20827*	-2	?	27	4	-2
Cc1ccc(-c2csc(NC(=O)Cn3cnc4c3c(=O)n(C)c(=O)n4C)n2)cc1C	4806	-13	0	-2	-1	-2
O=C1CC(N(Cc2ccc3c(c2)OCO3)C(=O)Nc2ccc(F)cc2)C(=O)N1c1ccccc1 (centres undefined)	23094*	0	?	16	2	0
C/C(=N\NC(=O)c1ccccc1O)c1ccc(Br)s1	2522	-8	0	-10	2	0
COC(=O)Nc1ncc(CN2CCC(c3ccccc3)CC2)s1	9454	3	1	18	-1	-5
Cn1c(=O)cc(OCCCC(=O)N2CCC3(CC2)OCCO3)c2ccccc21	4019	-6	-2	14	-11	-7
CCn1c(SCC(=O)NC2CCCCC2)nnc1-c1cc2cccc(OC)c2o1	4559	-3	1	11	28	-3
